Reference: PubChem BioAssay (NCI)
About 79,000 compounds went through this panel and 15% of them were active in at least one assay; those are over-represented in the sample as a whole. Calls of active or inactive are those of the source. No stated cut-off is given here; in the data, active means growth inhibition above about 70%; inactive means the rest.

Assay: NCI Yeast Anticancer Drug Screen. Data for the CLN2oe strain (AID 163);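 further: 0% = growth of vehicle-only control cultures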
Conditions: S. cerevisiae CLN2oe strain, active compounds read high
Protocol: Growth inhibition of yeast strains with defined genetic alterations is measured as a screen for potential anti-cancer activity. Selected strains with alterations in DNA damage repair or cell cycle control were exposed to compounds and growth inhibition was measured relative to vehicle treated controls. The strain used in this assay is CLN2oe

Measured: growth inhibition

CCOC(=O)CC1(C(=O)OCC)c2[nH]c3ccccc3c2CCN1Cc1ccccc1 (stereo not given)
active: at 100.0 µM 74%
inactive: at 1.2 µM -1% | at 3.7 µM 2% | at 11.0 µM 4% | at 33.0 µM 12%

Cc1nc(Nc2ccccc2[N+](=O)[O-])sc1C(=O)CC(=O)C(=O)Nc1c(C(C)C)cccc1C(C)C
inactive: at 1.2 µM 3% | at 3.7 µM 1% | at 11.0 µM 4% | at 33.0 µM 11% | at 100.0 µM 12%

CCCC(=O)Oc1c(C)cc([N+](=O)[O-])cc1[N+](=O)[O-]
active: at 11.0 µM 94% | at 33.0 µM 99% | at 100.0 µM 99%
inactive: at 1.2 µM -11% | at 3.7 µM -2%

CCCOC(=O)C(F)C(Br)C(=O)OCCC (stereo not given)
active: at 3.7 µM 87% | at 11.0 µM 97% | at 33.0 µM 97% | at 100.0 µM 98%
inactive: at 1.2 µM 48%

COc1ccc(C/C=N/Nc2ccc([N+](=O)[O-])cc2)cc1OC
inactive: at 1.2 µM 8% | at 3.7 µM 6% | at 11.0 µM 12% | at 33.0 µM 1% | at 100.0 µM 20%

Oc1ccc(O)c(Cc2ccccc2)c1
inactive: at 1.2 µM 3% | at 3.7 µM 28% | at 11.0 µM 40%
active: at 33.0 µM 72% | at 100.0 µM 98%

c1ccc2c(c1)sc1c3cnccc3ccc21
inactive: at 1.2 µM 4% | at 3.7 µM 8% | at 11.0 µM 1% | at 33.0 µM 5% | at 100.0 µM 8%

CCOC(=O)C1N=[N+](c2ccccc2)C(=O)/C1=C\n1c(=S)[nH]c2ccc([N+](=O)[O-])cc21 (stereo not given)
inactive: at 1.2 µM 1% | at 3.7 µM -1% | at 11.0 µM -1% | at 33.0 µM 4% | at 100.0 µM 3%
